# Test results reported in PubChem BioAssay.
# Activity calls are given as the source filed them. Unless noted, the rule behind the calls is not given here.
# Assays:
# [1] = resazurin metabolic signal in HepG2 cells – cell-based, resazurin fluorescence, 24 h, PK04 Diversity Set, profiling panel (AID 1172); conditions: HepG2 viability, higher = more signal; note: test concentration not given here
# [2] = budding yeast growth changes without added modifier – OD600, strain BY4716, 24 h, basal condition, primary screen (AID 1173); conditions: S. cerevisiae BY4716 growth, OD600, 24 h; higher = more signal, called active from +8 up or from −8 down
# [3] = viability profiling in MM1S myeloma cells – cell-based, resazurin fluorescence, basal, 24 h, PK04 Diversity Set, profiling panel (AID 1174); conditions: higher = more signal, called active from +8 up or from −8 down;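 note: MM1S multiple myeloma cell line; test concentration not given here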
# [4] = target: Dihydroorotate dehydrogenase (quinone), mitochondrial (Plasmodium falciparum (isolate 3D7)) (UniProt Q08210); assay: inhibition of P. falciparum DHODH – biochemical, C-terminal His tag, absorbance 600 nm, primary screen (AID 1175); conditions: PfDHODH enzyme, DCIP absorbance 600 nm; higher = more signal, called active from +8 up or from −8 down;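 note: recombinant parasite enzyme with a five histidine tag at its C terminus; test concentration not given here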
# Chain of Dihydroorotate dehydrogenase (quinone), mitochondrial (Plasmodium falciparum (isolate 3D7)) (Q08210 whole entry, looked up): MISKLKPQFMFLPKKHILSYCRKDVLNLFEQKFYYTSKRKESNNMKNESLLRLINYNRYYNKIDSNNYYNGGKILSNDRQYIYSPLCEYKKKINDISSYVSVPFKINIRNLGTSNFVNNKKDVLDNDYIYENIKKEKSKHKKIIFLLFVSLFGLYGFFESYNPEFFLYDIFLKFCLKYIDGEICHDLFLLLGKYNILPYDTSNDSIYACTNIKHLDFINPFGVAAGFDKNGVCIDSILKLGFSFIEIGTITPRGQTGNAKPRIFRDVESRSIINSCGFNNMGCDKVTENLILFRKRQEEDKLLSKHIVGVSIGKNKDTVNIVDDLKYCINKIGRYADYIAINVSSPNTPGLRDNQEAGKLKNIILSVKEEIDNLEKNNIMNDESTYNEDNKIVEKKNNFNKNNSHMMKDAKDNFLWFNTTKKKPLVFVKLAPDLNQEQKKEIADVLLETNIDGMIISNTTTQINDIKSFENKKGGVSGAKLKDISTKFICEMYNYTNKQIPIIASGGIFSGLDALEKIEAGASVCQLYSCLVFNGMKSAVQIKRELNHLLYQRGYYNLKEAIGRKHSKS
# [5] = inhibition of PAO1 biofilm formation – strain PAO1, LB-PBS medium, absorbance 600 nm, primary screen (AID 1176); note: test concentration not given here; conditions: P. aeruginosa PAO1 growth/biofilm, A600, 12 h; higher = more signal
# [6] = growth modulation of vineyard yeast isolate – strain RM11-1a, OD600, basal, 24 h, primary screen (AID 1177);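 note: cultures grown under basal conditions with no added stressor; test concentration not given here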; conditions: S. cerevisiae RM11-1a growth, OD600, 24 h; higher = more signal, called active from +8 up or from −8 down
# [7] = growth of efflux-deficient E. coli DRC39 – strain DRC39, OD650, 24 h, E. coli filamentation inducers, primary screen (AID 1178);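 note: growth measured as culture turbidity by optical density at 650 nm; test concentration not given here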; conditions: E. coli DRC39 acrAB, higher = more signal, called active from +8 up or from −8 down
# [8] = growth of efflux-deficient E. coli DRC39 – strain DRC39, OD650, 48 h, E. coli filamentation inducers, primary screen (AID 1179);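 note: screen aims at cell division blockers that make cells filament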; conditions: E. coli DRC39 delta-acrAB growth, higher = more signal, called active from +8 up or from −8 down
# [9] = viability profiling in RPMI8226 myeloma cells – cell-based, resazurin fluorescence, basal, 24 h, PK04 Diversity Set, profiling panel (AID 1180); conditions: higher = more signal;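 note: RPMI8826 multiple myeloma cell line at 5000 cells per well; test concentration not given here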
# [10] = target: E3 ubiquitin-protein ligase XIAP (Homo sapiens) (UniProt P98170); assay: small molecules binding XIAP protein – biophysical, small-molecule microarray, fluorescence 635 nm, primary screen (AID 1181); conditions: higher = more signal;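 note: score merges 667 nm emission and signal to noise over triplicate slides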
# Chain of E3 ubiquitin-protein ligase XIAP (Homo sapiens) (P98170 whole entry, looked up): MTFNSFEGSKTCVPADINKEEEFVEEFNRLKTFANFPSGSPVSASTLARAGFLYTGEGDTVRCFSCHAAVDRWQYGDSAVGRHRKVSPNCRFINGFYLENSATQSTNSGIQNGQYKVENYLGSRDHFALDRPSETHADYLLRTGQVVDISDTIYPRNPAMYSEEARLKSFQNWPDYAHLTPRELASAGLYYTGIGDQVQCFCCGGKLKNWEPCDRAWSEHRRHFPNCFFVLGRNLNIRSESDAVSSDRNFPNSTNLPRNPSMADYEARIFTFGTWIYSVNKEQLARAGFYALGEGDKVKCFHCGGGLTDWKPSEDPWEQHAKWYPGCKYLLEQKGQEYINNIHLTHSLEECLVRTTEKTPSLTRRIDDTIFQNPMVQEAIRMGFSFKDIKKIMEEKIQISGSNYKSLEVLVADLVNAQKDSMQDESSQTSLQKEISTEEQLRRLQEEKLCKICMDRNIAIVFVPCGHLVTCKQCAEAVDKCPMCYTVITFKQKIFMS
smiles,measurement,setting,value
O=C1NC(=O)C2C1C=CC(C(O)C(c1ccccc1)c1ccccc1)N2Nc1ccccn1 (stereo not given),z-score,[1],-0.187
same,z-score,[2],-0.639 (inactive)
same,z-score,[3],-0.408 (inactive)
same,composite z-score,[4],1.72 (inactive)
same,z-score,[5],0.916 (inactive)
same,z-score,[6],0.419 (inactive)
same,z-score,[7],-0.156 (inactive)
same,z-score,[8],-0.284 (inactive)
same,z-score,[9],0.261
same,composite z-score,[10],0.417
COCCOC(=O)N1C(=O)[C@@]2(c3cc(C#CCC(C(=O)OC)C(=O)OC)ccc31)[C@H](C(=O)N1CCc3cc(OC)c(OC)cc3C1)[C@H]1C(=O)O[C@H](c3ccccc3)[C@H](c3ccccc3)N1[C@@H]2c1ccccc1OCCO,z-score,[1],1.11
same,z-score,[2],1.48 (inactive)
same,z-score,[3],0.328 (inactive)
same,composite z-score,[4],-1.23 (inactive)
same,z-score,[5],1.68 (inactive)
same,z-score,[6],1.3 (inactive)
same,z-score,[7],0.414 (inactive)
same,z-score,[8],-0.186 (inactive)
same,z-score,[9],0.637
same,composite z-score,[10],-0.226
C=CC[C@]1(C(=O)NCCN2CCOCC2)N=C(c2ccc(OCCCO)cc2)O[C@H]1c1ccccc1,z-score,[1],0.543
same,z-score,[2],-0.916 (inactive)
same,z-score,[3],0.635 (inactive)
same,composite z-score,[4],0.507 (inactive)
same,z-score,[5],0.509 (inactive)
same,z-score,[6],-0.548 (inactive)
same,z-score,[7],-0.0082 (inactive)
same,z-score,[8],-0.864 (inactive)
same,z-score,[9],0.749
same,composite z-score,[10],-0.0351
CC(=O)NCCCC[C@@H]1NC(=O)[C@H]2C[C@@H](C(=O)NCCCCCN)[C@@H](c3ccc(O)cc3)N2C1=O,z-score,[1],-0.508
same,z-score,[2],1.26 (inactive)
same,z-score,[3],-0.336 (inactive)
same,composite z-score,[4],0.538 (inactive)
same,z-score,[5],-0.13 (inactive)
same,z-score,[6],1.08 (inactive)
same,z-score,[7],-0.496 (inactive)
same,z-score,[8],-0.696 (inactive)
same,z-score,[9],-0.121
same,composite z-score,[10],-0.224
C=CCNC(=O)[C@H]1[C@@H]2C(=O)O[C@@H](c3ccccc3)[C@@H](c3ccccc3)N2[C@@H](c2ccc(O)cc2)[C@]12C(=O)Nc1ccccc12,z-score,[1],0.715
same,z-score,[2],-0.842 (inactive)
same,z-score,[3],0.557 (inactive)
same,composite z-score,[4],0.776 (inactive)
same,z-score,[5],1.15 (inactive)
same,z-score,[6],1.76 (inactive)
same,z-score,[7],0.691 (inactive)
same,z-score,[8],0.975 (inactive)
same,z-score,[9],-1.34
same,composite z-score,[10],-0.144
CC[C@@H](O[Si](C#C[Si](C(C)C)(C(C)C)C(C)C)(C(C)C)C(C)C)c1cn(Cc2cccc(Cl)c2)nn1,z-score,[1],0.318
same,z-score,[2],1.42 (inactive)
same,z-score,[3],0.0769 (inactive)
same,composite z-score,[4],0.625 (inactive)
same,z-score,[5],0.313 (inactive)
same,z-score,[6],1.33 (inactive)
same,z-score,[7],-0.0544 (inactive)
same,z-score,[8],0.309 (inactive)
same,z-score,[9],0.961
same,composite z-score,[10],0.0583
O=C1N(Cc2ccccc2)Cc2ccccc2C[C@@]12COC(c1ccc(OCCCO)cc1)=N2,z-score,[1],0.775
same,z-score,[2],0.842 (inactive)
same,z-score,[3],-8.43 (active)
same,composite z-score,[4],0.719 (inactive)
same,z-score,[5],-0.289 (inactive)
same,z-score,[6],4.69 (inactive)
same,z-score,[7],1.42 (inactive)
same,z-score,[8],0.0613 (inactive)
same,z-score,[9],-2.81
same,composite z-score,[10],-0.124
COc1cc(CO)cc(I)c1O[C@H]1C=C(C(=O)NCCO)C[C@@H](N(CCN2CCOCC2)C(=O)C2CCCO2)[C@@H]1O (stereo not given in full),z-score,[1],0.687
same,z-score,[2],-0.371 (inactive)
same,z-score,[3],-0.202 (inactive)
same,composite z-score,[4],0.826 (inactive)
same,z-score,[5],-0.365 (inactive)
same,z-score,[6],0.772 (inactive)
same,z-score,[7],2.09 (inactive)
same,z-score,[8],1.21 (inactive)
same,z-score,[9],0.716
same,composite z-score,[10],-0.117
CC(C)Cc1ccc(CN2CC[C@@H](NC(=O)c3ccccc3)C2)cc1,z-score,[1],-0.375
same,z-score,[2],-7.1 (inactive)
same,z-score,[3],-0.18 (inactive)
same,composite z-score,[4],0.228 (inactive)
same,z-score,[5],-0.0248 (inactive)
same,z-score,[6],2.05 (inactive)
same,z-score,[7],0.295 (inactive)
same,z-score,[8],0.118 (inactive)
same,z-score,[9],-0.193
same,composite z-score,[10],-0.135
O=C(CS)NCCCCCCNC(=O)[C@H]1C[C@H]2C(=O)NCC(=O)N2[C@H]1c1cccc(OCCO)c1,z-score,[1],-0.39
same,z-score,[2],-0.462 (inactive)
same,z-score,[3],-0.0674 (inactive)
same,composite z-score,[4],-0.59 (inactive)
same,z-score,[5],0.339 (inactive)
same,z-score,[6],0.0796 (inactive)
same,z-score,[7],0.469 (inactive)
same,z-score,[8],-0.814 (inactive)
same,z-score,[9],-0.348
same,composite z-score,[10],0.0269
[N-]=[N+]=NCc1ccccc1[C@H]1OC(c2ccc(OCCCO)cc2)=N[C@@]1(Cc1ccccc1N=[N+]=[N-])C(=O)N1CCOCC1,z-score,[1],-0.317
same,z-score,[2],-0.783 (inactive)
same,z-score,[3],-2.46 (inactive)
same,composite z-score,[4],1.03 (inactive)
same,z-score,[5],0.438 (inactive)
same,z-score,[6],1.43 (inactive)
same,z-score,[7],-0.33 (inactive)
same,z-score,[8],-0.799 (inactive)
same,z-score,[9],-2.58
same,composite z-score,[10],0.122
CN1C(=O)C2C=CC(C(O)c3ccc(I)cc3)N(N(c3ccccc3)c3ccccc3)C2C1=O (stereo not given),z-score,[1],-0.476
same,z-score,[2],0.943 (inactive)
same,z-score,[3],-0.788 (inactive)
same,composite z-score,[4],0.0495 (inactive)
same,z-score,[5],0.944 (inactive)
same,z-score,[6],0.67 (inactive)
same,z-score,[7],-1.36 (inactive)
same,z-score,[8],-0.105 (inactive)
same,z-score,[9],-1.1
same,composite z-score,[10],0.95
COc1ccc(NN2C(C(O)c3ccccc3)C=CC3C(=O)N(C4CCCCC4)C(=O)C32)cc1 (stereo not given),z-score,[1],-0.403
same,z-score,[2],0.047 (inactive)
same,z-score,[3],-0.0925 (inactive)
same,composite z-score,[4],-0.638 (inactive)
same,z-score,[5],0.505 (inactive)
same,z-score,[6],1.5 (inactive)
same,z-score,[7],-0.0187 (inactive)
same,z-score,[8],0.0413 (inactive)
same,z-score,[9],0.0134
same,composite z-score,[10],0.0348
COc1cc(Cc2cc3c(c(-c4ccccc4)n2)[Si](C(C)C)(C(C)C)OC3)cc(OC)c1OC,z-score,[1],0.233
same,z-score,[2],0.299 (inactive)
same,z-score,[3],1.03 (inactive)
same,composite z-score,[4],0.021 (inactive)
same,z-score,[5],-0.133 (inactive)
same,z-score,[6],-0.776 (inactive)
same,z-score,[7],1.13 (inactive)
same,z-score,[8],0.405 (inactive)
same,z-score,[9],0.542
same,composite z-score,[10],-0.305
CC(C)N1C(=O)[C@@]2(Cc3ccccc31)c1ccccc1C(=O)N(Cc1ccccc1)[C@H]2c1ccc(CO)cc1,z-score,[1],-0.147
same,z-score,[2],2.07 (inactive)
same,z-score,[3],0.144 (inactive)
same,composite z-score,[4],-19.1 (active)
same,z-score,[5],0.338 (inactive)
same,z-score,[6],1.69 (inactive)
same,z-score,[7],0.367 (inactive)
same,z-score,[8],-0.665 (inactive)
same,z-score,[9],0.0769
same,composite z-score,[10],-0.337
CCCCCCCCCCC(O)C1C=CC2C(=O)N(C)C(=O)C2N1Nc1ccccc1 (stereo not given),z-score,[1],-1.83
same,z-score,[2],0.27 (inactive)
same,z-score,[3],-1.49 (inactive)
same,composite z-score,[4],-0.205 (inactive)
same,z-score,[5],1.58 (inactive)
same,z-score,[6],1.35 (inactive)
same,z-score,[7],-0.483 (inactive)
same,z-score,[8],-0.54 (inactive)
same,z-score,[9],-1.33
same,composite z-score,[10],0.192
COCCOC(=O)N1C(=O)[C@@]2(c3cc(C#CCC(C(=O)OC)C(=O)OC)ccc31)[C@H](C(N)=O)[C@H]1C(=O)O[C@H](c3ccccc3)[C@H](c3ccccc3)N1[C@@H]2c1ccccc1OCCO,z-score,[1],-0.0131
same,z-score,[2],-0.65 (inactive)
same,z-score,[3],-1.99 (inactive)
same,composite z-score,[4],-7.07 (inactive)
same,z-score,[5],3.05 (inactive)
same,z-score,[6],-0.243 (inactive)
same,z-score,[7],0.664 (inactive)
same,z-score,[8],1.42 (inactive)
same,z-score,[9],-5.51
same,composite z-score,[10],0.231
O=C1c2ccccc2[C@](Cc2ccccc2I)(C(=O)NCCN2CCOCC2)[C@H](c2ccc(CO)cc2)N1Cc1ccccc1C(F)(F)F,z-score,[1],-0.936
same,z-score,[2],-1.14 (inactive)
same,z-score,[3],-0.269 (inactive)
same,composite z-score,[4],-0.584 (inactive)
same,z-score,[5],0.0435 (inactive)
same,z-score,[6],-0.538 (inactive)
same,z-score,[7],0.0398 (inactive)
same,z-score,[8],-0.46 (inactive)
same,z-score,[9],-0.606
same,composite z-score,[10],-0.0095
C[C@]1(C(=O)NCC(F)(F)F)c2ccccc2C(=O)N(Cc2cc(C(F)(F)F)cc(C(F)(F)F)c2)[C@H]1c1ccc(CO)cc1,z-score,[1],0.373
same,z-score,[2],-0.234 (inactive)
same,z-score,[3],1.2 (inactive)
same,composite z-score,[4],-0.954 (inactive)
same,z-score,[5],0.5 (inactive)
same,z-score,[6],0.507 (inactive)
same,z-score,[7],0.712 (inactive)
same,z-score,[8],0.827 (inactive)
same,z-score,[9],1.13
same,composite z-score,[10],-0.0099
C=C(COC)C(=O)CC[C@H](OC(C)=O)c1ccc(CO)o1,z-score,[1],0.815
same,z-score,[2],-0.111 (inactive)
same,z-score,[3],0.324 (inactive)
same,composite z-score,[4],-1.28 (inactive)
same,z-score,[5],-0.517 (inactive)
same,z-score,[6],-1.28 (inactive)
same,z-score,[7],0.581 (inactive)
same,z-score,[8],0.117 (inactive)
same,z-score,[9],0.875
same,composite z-score,[10],0.194
